The supplement of paper PMC10849652
About 7,900 targets were measured; listed, in parts, are those with a hit and a random draw of the rest. About 0.6% of all pairs of compound and target were hits.

Legend:
Assay in all cases: log2 fold change, soluble protein after heating vs DMSO (PISA); higher = thermal stabilisation; K562 cells, 10 uM, 30 min; active = over 0.2 and 3.5 SD of the protein, either way, in both replicates (recomputed)
[1] = compound: CC1=C2C(=CC=C1)N=C(N(C2=O)C3=CC=CC=C3C)CN4C=NC5=C(N=CN=C54)N
Summary of the method: (§1)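 Soluble protein was defined as the supernatant after 21,000xg for 90 min. It came from K562 cells at 2×10^6 cells/mL given 10 μM compound for 30 min, heated in aliquots for 3 min across 48°C-58°C, pooled, and extracted in PBS with 0.5% NP-40 at 4°C, and was quantified by TMTpro 16plex LC-MS/MS with equalised channel sums. Thermal stability against control samples, from duplicates, is reported as log2 fold change.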

[2] = compound: C1=CC=C(C=C1)[C@H](COC2=CC3=C(C=C2)NC(=O)N3)NC(=O)C4=CC=CN(C4=O)CC5=CC(=C(C=C5)F)F
Summary of the method: as §1

[3] = compound: CC1=C(SC2=C1C(=N[C@H](C3=NN=C(N32)C)CC(=O)N)C4=CC=C(C=C4)Cl)C
Summary of the method: as §1

[4] = compound: Cc1sc2c(c1C)C(c1ccc(Cl)cc1)=N[C@@H](CC(=O)OC(C)(C)C)c1nnc(C)n1-2
Summary of the method: as §1

[5] = compound: c1ccc([C@@H]2C[C@H]2NC2CCNCC2)cc1
Summary of the method: as §1

Measured: log2 fold change

SUPT5H isoform 2 (UniProt O00267)
inactive: [1] -0.015

SLC38A7 (UniProt Q9NVC3)
Sequence of UniProt Q9NVC3 (Q9NVC3 whole entry, looked up): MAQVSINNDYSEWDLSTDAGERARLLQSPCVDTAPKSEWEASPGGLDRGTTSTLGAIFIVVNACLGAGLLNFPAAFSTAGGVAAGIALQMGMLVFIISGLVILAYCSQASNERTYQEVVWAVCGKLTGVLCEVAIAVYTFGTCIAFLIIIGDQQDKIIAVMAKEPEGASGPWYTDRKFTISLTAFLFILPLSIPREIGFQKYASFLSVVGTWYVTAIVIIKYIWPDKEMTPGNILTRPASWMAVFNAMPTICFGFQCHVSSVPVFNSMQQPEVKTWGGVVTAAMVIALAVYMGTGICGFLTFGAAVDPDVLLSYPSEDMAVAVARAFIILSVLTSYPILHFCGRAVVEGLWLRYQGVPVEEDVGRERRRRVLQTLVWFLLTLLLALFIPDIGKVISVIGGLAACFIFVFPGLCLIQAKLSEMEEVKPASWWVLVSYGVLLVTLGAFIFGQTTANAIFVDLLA
inactive: [2] 0.021 | [3] -0.031 | [1] -0.004 | [4] -0.035 | [5] 0.117

TC2N (UniProt Q8N9U0)
inactive: [1] 0.053 | [4] 0.08

SLC9A6 isoform 3 (UniProt Q92581)
inactive: [2] -0.057 | [3] 0.003 | [4] -0.005 | [5] 0.089

SRXN1 (UniProt Q9BYN0)
Sequence of UniProt Q9BYN0 (Q9BYN0 whole entry, looked up): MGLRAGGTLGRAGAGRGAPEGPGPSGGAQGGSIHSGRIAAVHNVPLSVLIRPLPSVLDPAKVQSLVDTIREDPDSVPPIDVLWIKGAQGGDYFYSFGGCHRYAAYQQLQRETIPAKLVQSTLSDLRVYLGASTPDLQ
inactive: [2] -0.02 | [3] 0.086 | [1] 0.117 | [4] -0.05 | [5] 0.086

TIPRL (UniProt O75663)
Sequence of UniProt O75663 (O75663 whole entry, looked up): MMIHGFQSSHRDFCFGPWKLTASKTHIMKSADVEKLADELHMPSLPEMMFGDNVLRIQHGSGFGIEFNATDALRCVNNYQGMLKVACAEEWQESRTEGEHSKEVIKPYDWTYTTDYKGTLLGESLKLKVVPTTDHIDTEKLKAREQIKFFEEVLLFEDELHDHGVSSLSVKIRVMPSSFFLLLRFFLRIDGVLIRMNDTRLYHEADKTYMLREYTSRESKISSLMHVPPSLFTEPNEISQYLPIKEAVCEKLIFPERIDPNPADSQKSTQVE
inactive: [2] -0.078 | [3] 0.07 | [1] 0.083 | [4] 0.001 | [5] -0.007

SUN1 isoform 9 (UniProt O94901)
inactive: [3] -0.114 | [1] 0.013 | [4] 0.109 | [5] 0.018

SLIRP (UniProt Q9GZT3)
inactive: [2] -0.038 | [3] -0.073 | [1] 0.01 | [4] -0.016 | [5] 0.042

TAF6L (UniProt Q9Y6J9)
Sequence of UniProt Q9Y6J9 (Q9Y6J9 whole entry, looked up): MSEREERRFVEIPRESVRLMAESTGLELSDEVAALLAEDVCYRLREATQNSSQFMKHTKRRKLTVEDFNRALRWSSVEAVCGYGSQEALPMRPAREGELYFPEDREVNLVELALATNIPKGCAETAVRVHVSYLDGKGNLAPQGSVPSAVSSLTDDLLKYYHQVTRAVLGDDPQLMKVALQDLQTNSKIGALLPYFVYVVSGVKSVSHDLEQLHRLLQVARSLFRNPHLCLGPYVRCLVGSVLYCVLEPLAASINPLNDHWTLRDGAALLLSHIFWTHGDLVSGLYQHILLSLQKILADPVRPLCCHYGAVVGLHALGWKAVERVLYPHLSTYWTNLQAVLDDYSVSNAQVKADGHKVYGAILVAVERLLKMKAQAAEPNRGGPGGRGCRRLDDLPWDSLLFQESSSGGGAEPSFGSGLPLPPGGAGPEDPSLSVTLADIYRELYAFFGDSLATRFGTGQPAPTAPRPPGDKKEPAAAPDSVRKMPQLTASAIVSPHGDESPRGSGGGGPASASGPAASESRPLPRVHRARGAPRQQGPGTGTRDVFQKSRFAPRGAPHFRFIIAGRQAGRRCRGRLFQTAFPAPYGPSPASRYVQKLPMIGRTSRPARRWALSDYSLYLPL
inactive: [3] -0.209 | [4] 0.048 | [5] 0.073

TERF2IP (UniProt Q9NYB0)
Sequence of UniProt Q9NYB0 (Q9NYB0 whole entry, looked up): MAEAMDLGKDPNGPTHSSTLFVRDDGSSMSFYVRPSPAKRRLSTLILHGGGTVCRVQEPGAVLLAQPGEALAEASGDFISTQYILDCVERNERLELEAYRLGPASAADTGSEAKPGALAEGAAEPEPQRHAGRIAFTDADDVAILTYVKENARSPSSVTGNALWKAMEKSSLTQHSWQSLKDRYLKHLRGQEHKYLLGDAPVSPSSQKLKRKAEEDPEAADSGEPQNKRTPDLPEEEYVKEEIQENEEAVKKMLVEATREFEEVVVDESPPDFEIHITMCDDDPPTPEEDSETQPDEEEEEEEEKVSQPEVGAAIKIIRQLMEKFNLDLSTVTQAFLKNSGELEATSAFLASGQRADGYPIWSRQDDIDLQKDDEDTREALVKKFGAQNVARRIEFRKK
inactive: [2] 0.003 | [3] 0.01 | [1] 0.004 | [4] -0.01 | [5] 0.066

SMARCA4 (UniProt P51532)
Sequence of UniProt P51532 (P51532 whole entry, looked up): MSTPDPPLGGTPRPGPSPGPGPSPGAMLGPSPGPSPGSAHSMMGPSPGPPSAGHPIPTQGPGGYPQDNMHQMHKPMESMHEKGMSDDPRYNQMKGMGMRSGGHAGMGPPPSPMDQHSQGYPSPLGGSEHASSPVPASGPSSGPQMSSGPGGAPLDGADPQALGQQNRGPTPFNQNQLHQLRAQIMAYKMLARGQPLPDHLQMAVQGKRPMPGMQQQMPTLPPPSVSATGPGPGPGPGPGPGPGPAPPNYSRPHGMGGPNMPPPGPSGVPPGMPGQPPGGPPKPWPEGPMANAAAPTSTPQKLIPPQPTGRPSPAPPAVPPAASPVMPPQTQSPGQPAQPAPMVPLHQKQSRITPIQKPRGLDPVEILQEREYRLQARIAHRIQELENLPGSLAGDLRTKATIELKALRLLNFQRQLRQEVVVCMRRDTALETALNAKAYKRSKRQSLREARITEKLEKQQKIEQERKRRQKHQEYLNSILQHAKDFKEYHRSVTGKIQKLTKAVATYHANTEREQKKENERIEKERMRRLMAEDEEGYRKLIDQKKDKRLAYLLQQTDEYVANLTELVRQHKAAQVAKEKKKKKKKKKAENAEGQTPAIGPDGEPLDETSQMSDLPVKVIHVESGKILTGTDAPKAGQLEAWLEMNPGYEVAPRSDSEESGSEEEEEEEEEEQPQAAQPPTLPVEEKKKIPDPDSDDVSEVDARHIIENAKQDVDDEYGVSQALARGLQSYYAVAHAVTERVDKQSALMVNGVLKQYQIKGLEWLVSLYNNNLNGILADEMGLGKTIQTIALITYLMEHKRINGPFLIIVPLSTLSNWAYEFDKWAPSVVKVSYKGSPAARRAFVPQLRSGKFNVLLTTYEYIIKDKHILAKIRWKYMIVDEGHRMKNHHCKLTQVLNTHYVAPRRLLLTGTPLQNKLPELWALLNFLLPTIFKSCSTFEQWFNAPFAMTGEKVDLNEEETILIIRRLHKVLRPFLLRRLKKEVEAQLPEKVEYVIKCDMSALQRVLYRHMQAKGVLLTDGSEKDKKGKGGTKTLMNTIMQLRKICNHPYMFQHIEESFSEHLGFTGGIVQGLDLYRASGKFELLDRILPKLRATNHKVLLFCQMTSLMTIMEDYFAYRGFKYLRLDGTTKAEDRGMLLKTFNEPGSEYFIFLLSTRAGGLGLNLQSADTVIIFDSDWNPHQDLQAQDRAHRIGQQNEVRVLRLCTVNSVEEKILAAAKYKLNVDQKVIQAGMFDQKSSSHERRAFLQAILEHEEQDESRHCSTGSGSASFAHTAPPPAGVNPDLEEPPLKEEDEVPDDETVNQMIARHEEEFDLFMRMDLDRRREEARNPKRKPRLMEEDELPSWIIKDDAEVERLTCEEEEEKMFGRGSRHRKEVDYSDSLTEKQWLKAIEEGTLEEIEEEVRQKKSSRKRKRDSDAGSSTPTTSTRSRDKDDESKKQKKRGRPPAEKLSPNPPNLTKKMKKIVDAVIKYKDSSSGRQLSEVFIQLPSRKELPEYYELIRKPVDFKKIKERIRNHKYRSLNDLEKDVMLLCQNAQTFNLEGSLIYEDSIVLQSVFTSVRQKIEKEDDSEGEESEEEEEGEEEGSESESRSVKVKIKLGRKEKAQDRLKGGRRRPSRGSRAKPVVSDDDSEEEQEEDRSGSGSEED
inactive: [2] 0.073 | [3] -0.023 | [1] 0.244 | [5] -0.027

SMARCB1 (UniProt Q12824)
Sequence of UniProt Q12824 (Q12824 whole entry, looked up): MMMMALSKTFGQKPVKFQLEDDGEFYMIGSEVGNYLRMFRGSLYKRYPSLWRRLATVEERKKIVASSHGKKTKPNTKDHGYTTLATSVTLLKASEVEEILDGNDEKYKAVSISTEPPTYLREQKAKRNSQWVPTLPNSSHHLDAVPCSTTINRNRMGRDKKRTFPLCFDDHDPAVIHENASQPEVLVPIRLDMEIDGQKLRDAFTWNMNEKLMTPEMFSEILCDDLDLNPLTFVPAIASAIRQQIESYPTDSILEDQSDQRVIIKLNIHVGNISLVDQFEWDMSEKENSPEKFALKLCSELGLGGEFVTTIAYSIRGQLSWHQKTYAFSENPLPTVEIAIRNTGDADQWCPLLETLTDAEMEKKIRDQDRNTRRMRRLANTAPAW
inactive: [3] 0.057 | [1] -0.041 | [4] 0.015 | [5] 0.18

TANGO6 (UniProt Q9C0B7)
inactive: [2] -0.139 | [3] 0.052 | [4] 0.018 | [5] -0.086

SNX2 isoform 2 (UniProt O60749)
Sequence of UniProt O60749 (O60749 whole entry, looked up): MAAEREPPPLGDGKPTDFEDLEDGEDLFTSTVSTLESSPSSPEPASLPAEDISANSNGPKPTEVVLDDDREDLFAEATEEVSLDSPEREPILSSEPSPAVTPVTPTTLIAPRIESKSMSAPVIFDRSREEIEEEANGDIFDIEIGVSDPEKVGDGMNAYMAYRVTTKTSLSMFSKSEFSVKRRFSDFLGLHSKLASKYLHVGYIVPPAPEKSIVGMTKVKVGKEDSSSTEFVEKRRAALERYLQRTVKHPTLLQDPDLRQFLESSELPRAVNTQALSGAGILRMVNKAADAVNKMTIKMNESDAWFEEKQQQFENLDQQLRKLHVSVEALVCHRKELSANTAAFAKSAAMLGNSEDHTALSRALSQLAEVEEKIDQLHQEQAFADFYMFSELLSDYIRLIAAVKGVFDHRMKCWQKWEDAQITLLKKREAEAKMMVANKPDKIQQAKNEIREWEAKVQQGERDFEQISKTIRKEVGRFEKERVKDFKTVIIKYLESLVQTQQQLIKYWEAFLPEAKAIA
inactive: [2] 0.092 | [3] 0.217 | [1] 0.094 | [5] 0.066

SSBP4 (UniProt U3KPY3)
inactive: [1] 0

SLC35B4 (UniProt Q969S0)
inactive: [2] 0.061 | [1] -0.069 | [4] -0.137

TECR (UniProt Q9NZ01)
inactive: [2] -0.015 | [3] 0.049 | [1] 0.033 | [4] -0.046 | [5] 0

SRFBP1 (UniProt Q8NEF9)
Sequence of UniProt Q8NEF9 (Q8NEF9 whole entry, looked up): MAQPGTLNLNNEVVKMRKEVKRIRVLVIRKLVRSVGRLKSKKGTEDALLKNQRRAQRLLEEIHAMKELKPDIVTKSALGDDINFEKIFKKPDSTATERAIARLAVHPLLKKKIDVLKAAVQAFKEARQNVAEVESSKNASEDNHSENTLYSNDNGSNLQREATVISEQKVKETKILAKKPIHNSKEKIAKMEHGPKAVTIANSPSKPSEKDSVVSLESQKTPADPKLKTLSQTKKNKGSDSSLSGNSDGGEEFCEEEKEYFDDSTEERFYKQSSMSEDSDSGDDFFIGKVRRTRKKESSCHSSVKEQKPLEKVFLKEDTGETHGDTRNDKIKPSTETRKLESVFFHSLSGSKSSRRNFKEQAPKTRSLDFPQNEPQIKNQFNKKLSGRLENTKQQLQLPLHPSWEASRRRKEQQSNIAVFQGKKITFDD
inactive: [2] 0.011 | [3] -0.14 | [4] 0.048 | [5] -0.013
